Compound activity as filed in PubChem.
The list is not random: actives were taken first. Their share in the collection is about 8%.
KB-3-1 cytotox = kills parental KB-3-1 adenocarcinoma cells | KB-3-1 viability, CellTiter-Glo ATP luminescence, 72 h | Potency, µM (highest dose often 46.1 µM), most hits filed as cytotoxic | hit rate 1.4% among 400,000 | AID 1347075; note: nearly all actives have a fitted effect of over 60% in size
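KB-3-1 cells, DMEM (no phenol red) + 10% FBS; compound by pin transfer, 72 h, 37 °C. Readout: CellTiter-Glo luminescence after 10 min. Data normalized, curve-fitted.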
SW480 rerep = DNA re-replication induction in SW480 cells; SW480 DNA re-replication, Hoechst DNA content imaging, 48 h; Potency, µM (series often up to 46.1 µM), actives largely listed as activators; hit rate 1.8% among 340,000; AID 624297; note: nearly all actives have a fitted effect of over 55% in size
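Readout is total intensity of Hoechst-stained nuclei, excited at 405 nm and collected at 500-530 nm. Compound treatment lasted 48 hr at 37 C in 5% CO2 before staining.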
HT1080 IDH1KD tx = kills HT-1080 cells with IDH1 knockdown; HT-1080 IDH1 knockdown viability, ATP luminescence, 48 h; hit rate 2% among 360,000; AID 686971; Potency, µM (highest dose often 46.1 µM), usual class: cytotoxic
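In this qHTS, HT-1080 cells depleted of IDH1 are exposed for 48 h at 37 °C to compound titrations. Toxicity is scored from CellTiter-Glo luminescence, with DMSO as full viability and medium alone as none.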
KB-V1 MDR tox = KB-V1 MDR subline cytotoxicity; KB-V1 MDR cells viability, CellTiter-Glo, 72 h; AID 1347076; hit rate 3.4% among 400,000; Potency, µM (top dose mostly 46.1 µM), hits mostly cytotoxic; note: nearly all actives have a fitted effect of over 60% in size
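Following 72 h at 37 degrees C with compound, KB-V1 cell viability was read by CellTiter-Glo luminescence, medium being phenol-red-free DMEM plus 10% FBS; concentration-response parameters came from normalized, curve-fitted qHTS data.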
MCF10A rereplic = DNA re-replication induction in MCF 10a cells; hit rate 2.9% among 350,000; MCF 10A DNA re-replication, Hoechst nuclear intensity, 48 h; AID 624296; Potency, µM (highest dose often 46.1 µM), most hits filed as activators; note: nearly all actives have a fitted effect of over 50% in size
HT1080-NT tox = kills 2HG-producing HT-1080-NT fibrosarcoma cells | hit rate 1.6% among 360,000 | Potency, µM (highest dose often 46.1 µM), actives largely listed as cytotoxic | HT-1080-NT fibrosarcoma viability, CellTiter-Glo ATP luminescence, 48 h;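 note: NT is the 2HG producing partner of a matched IDH1 knockdown line; nearly all actives have a fitted effect of over 55% in size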
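A 48-hour cytotoxicity screen used HT-1080-NT cells plated 2 hours before compound delivery. ATP-based CellTiter-Glo luminescence measured viability, normalized to DMSO and no-cell controls.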
Hits are given with their value; ! = not active in a repeat; [ ] = remark or other dose. Calls come from the whole dose curve; as a rule, active = well fitted curve in the direction sought with a large enough effect; inconclusive = small, poorly fitted or top-dose-only effect, or another doubt; inactive = no such curve, though single readings can be large; an effect the other way counts as inactive or inconclusive.

Screening CC(C)c1ccc(N2C(=O)NC(=O)/C(=C\C=C\c3ccco3)C2=O)cc1 returned KB-3-1 cytotox inconclusive, SW480 rerep 21µM, HT1080 IDH1KD tx 5.8µM, KB-V1 MDR tox inconclusive, MCF10A rereplic 3.7µM and HT1080-NT tox 4.1µM.
`C[C@H](N)[C@@H](O)c1ccccc1` gave SW480 rerep inactive and MCF10A rereplic inactive.
Screening CC(O)C1C=CC=CC(=O)OC2CC3OC4C5OC5(C)CCC4(COC(=O)C4OC4(C)C(O)CO1)C2(C)C31CO1 (configuration not stated) returned KB-3-1 cytotox 0.21µM, SW480 rerep 0.46µM, KB-V1 MDR tox 10µM, MCF10A rereplic 0.15µM and HT1080-NT tox inconclusive.
Screening Nc1ccc2c3c(cccc13)CC2 returned KB-3-1 cytotox inactive, SW480 rerep 16µM, HT1080 IDH1KD tx inactive, KB-V1 MDR tox inactive, MCF10A rereplic 16µM and HT1080-NT tox inactive.
For O=C(CCn1c(=O)oc2ccccc21)N1CCN(C(c2ccccc2)c2ccccc2)CC1 the results were KB-3-1 cytotox inactive, SW480 rerep inactive, HT1080 IDH1KD tx inactive, KB-V1 MDR tox inconclusive, MCF10A rereplic inconclusive and HT1080-NT tox inactive.
`Cn1c(CCCC(=O)O)nc2cc(N(CCCl)CCCl)ccc21` gave SW480 rerep inactive and MCF10A rereplic inconclusive.
`Cc1cc(C)c(C)c(/C=C(/C#N)C(N)=S)c1C` gave KB-3-1 cytotox inactive, SW480 rerep inconclusive, HT1080 IDH1KD tx inconclusive, KB-V1 MDR tox inactive, MCF10A rereplic inconclusive and HT1080-NT tox inconclusive.
Screening CC(=O)Nc1cc(C(=O)N2CCC3(CC2)OCCO3)ccc1S(=O)(=O)c1ccc(C)cc1 returned KB-3-1 cytotox inactive, SW480 rerep inactive, HT1080 IDH1KD tx inactive, KB-V1 MDR tox inactive, MCF10A rereplic inactive and HT1080-NT tox inactive.
`O=[N+]([O-])/C=C/c1c(Cl)cccc1Cl` gave KB-3-1 cytotox inconclusive, SW480 rerep 6.5µM, HT1080 IDH1KD tx inconclusive, KB-V1 MDR tox inconclusive, MCF10A rereplic 3.7µM and HT1080-NT tox inconclusive.
For Cc1ccc2c(c1)C1CN(C)CCC1N2C(=O)c1ccccc1NS(=O)(=O)c1cccc(C(F)(F)F)c1 (configuration not stated) the results were KB-3-1 cytotox inactive, SW480 rerep inactive, HT1080 IDH1KD tx inconclusive, KB-V1 MDR tox inactive, MCF10A rereplic inconclusive and HT1080-NT tox inactive.
Screening CC1=C/C(=N\NC(=S)NCCc2ccccc2)CC(C)(C)C1 returned KB-3-1 cytotox inactive, SW480 rerep inactive, HT1080 IDH1KD tx inactive, KB-V1 MDR tox inactive, MCF10A rereplic inconclusive and HT1080-NT tox inactive.
Screening CCOC(=O)[C@]12Cc3cc(C)ccc3[C@H]1N(Cc1ccccc1)C(=O)c1ccccc12 returned KB-3-1 cytotox inconclusive, SW480 rerep inactive[9.22 µM], HT1080 IDH1KD tx inactive, KB-V1 MDR tox inconclusive, MCF10A rereplic inconclusive and HT1080-NT tox inactive.
Screening C[C@]12CCC3C(CCC4=C(Cl)C(=O)CC[C@@]43C)C1CCC2O (some centres not stated) returned SW480 rerep inactive and MCF10A rereplic inactive.
Screening O=c1c2cc(N3CCOCC3)ccc2[nH]c(=S)n1Cc1ccc(Cl)cc1 returned KB-3-1 cytotox inactive, SW480 rerep inactive, HT1080 IDH1KD tx inactive, KB-V1 MDR tox 21µM, MCF10A rereplic 2.6µM and HT1080-NT tox inactive.
Screening COC(=O)C12OCC34C(CC5C(C)=C(O)C(=O)CC5(C)C3C(O)C1O)OC(=O)C(OC(=O)/C=C(\C)C(C)C)C24 (configuration not stated) returned KB-3-1 cytotox 0.18µM, SW480 rerep inconclusive, HT1080 IDH1KD tx 0.026µM, KB-V1 MDR tox 3.3µM, MCF10A rereplic inactive and HT1080-NT tox inconclusive.
For O=C(CI)c1ccc(Cl)cc1 the results were KB-3-1 cytotox inactive and KB-V1 MDR tox inactive.
`Cc1cc(C(C#N)c2ccc(Cl)cc2)c(Cl)cc1NC(=O)c1cc(I)cc(I)c1O` (configuration not stated) gave KB-3-1 cytotox inactive, SW480 rerep inconclusive, HT1080 IDH1KD tx inconclusive, KB-V1 MDR tox inactive, MCF10A rereplic inconclusive and HT1080-NT tox inconclusive.
`COc1ccc(-n2nnnc2C(CCc2ccccc2)N2CCC(n3c(=O)[nH]c4ccccc43)CC2)cc1` (configuration not stated) gave KB-3-1 cytotox inconclusive, HT1080 IDH1KD tx 13µM, KB-V1 MDR tox inconclusive and HT1080-NT tox 16µM.
Screening O=C(CN1CC=C(c2ccccc2)CC1)Nc1cc(Cl)ccc1Cl returned KB-3-1 cytotox inactive, SW480 rerep inactive, HT1080 IDH1KD tx inactive, KB-V1 MDR tox inconclusive, MCF10A rereplic 18µM and HT1080-NT tox inactive.
Screening CCOC(=O)c1c(C)n(Cc2ccccc2)c2ccc(OCC(O)CNC(C)(C)C)cc12 (configuration not stated) returned KB-3-1 cytotox inactive, SW480 rerep inconclusive, HT1080 IDH1KD tx 16µM, KB-V1 MDR tox inactive, MCF10A rereplic inconclusive and HT1080-NT tox inconclusive.
For CCOC(=O)[C@]12Cc3ccccc3[C@H]1N(C(C)C)C(=O)c1cc(OC)ccc12 the results were KB-3-1 cytotox 3.7µM, HT1080 IDH1KD tx 16µM, KB-V1 MDR tox 4.1µM and HT1080-NT tox inconclusive.
On1ccccc1=S was read as KB-3-1 cytotox inactive, SW480 rerep inactive, HT1080 IDH1KD tx 0.33µM, KB-V1 MDR tox inconclusive, MCF10A rereplic 6.5µM and HT1080-NT tox 0.041µM.
For COc1ccc(NC(=O)C2Cc3c(-c4cccc(C(C)=O)c4)ccnc3O2)cc1OC (configuration not stated) the results were KB-3-1 cytotox 5.2µM, HT1080 IDH1KD tx inconclusive, KB-V1 MDR tox 9.2µM and HT1080-NT tox inconclusive.
Screening CC(C)CCOP(=O)(c1ccc(N(C)C)cc1)C(O)c1c(Cl)cccc1Cl (configuration not stated) returned KB-3-1 cytotox inactive, SW480 rerep inactive, HT1080 IDH1KD tx inactive, KB-V1 MDR tox inactive, MCF10A rereplic inconclusive and HT1080-NT tox inactive.
Cc1ccccc1C1=NCC(=O)N(CC(=O)NCc2ccco2)c2sc3c(c21)CCCC3 was read as KB-3-1 cytotox inactive, SW480 rerep inactive, HT1080 IDH1KD tx inactive, KB-V1 MDR tox 18µM, MCF10A rereplic inconclusive and HT1080-NT tox inactive.
CCOc1ccc2c(c1)c(C(C)=O)c(C)n2Cc1ccco1 was read as KB-3-1 cytotox inactive, SW480 rerep inactive, HT1080 IDH1KD tx inactive, KB-V1 MDR tox inactive, MCF10A rereplic inactive and HT1080-NT tox inactive.
`O=C(c1cc2c(s1)-c1ccccc1OC2)N1CCC2(CC1)OCCO2` gave KB-3-1 cytotox inactive, SW480 rerep inconclusive, HT1080 IDH1KD tx inconclusive, KB-V1 MDR tox 13µM, MCF10A rereplic inconclusive and HT1080-NT tox inconclusive.
Screening CCOC(=O)c1c(C)n(Cc2ccccc2)c2ccc(O)cc12 returned KB-3-1 cytotox inactive, SW480 rerep inactive, HT1080 IDH1KD tx inactive, KB-V1 MDR tox 10µM, MCF10A rereplic inconclusive and HT1080-NT tox inactive.
